In the library only some 1.8% were active in any assay of this set; here they are far more common.
LYPLA1 counter: counter-screen for PME1 inhibitors: inhibitors of human LYPLA1; 0.16% of 320,000 active; O75608; AID 2174; recombinant LYPLA1, FP-Rh probe fluorescence polarization; inhibition, % at 5.9 µM;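 active means inhibition above the mean of all tested compounds plus 3 SD, set per campaign, cut at about 14% in these data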;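 further: inhibitors block serine hydrolase probe labeling of LYPLA1 so polarization falls; 0% = enzyme with DMSO and 100% = wells lacking LYPLA1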
LYPLA2 inh: LYPLA2 (human) inhibition in PME1 counter-screen; O95372; 0.38% of 320,000 active; recombinant LYPLA2, FP-Rh probe fluorescence polarization; inhibition, % at 5.9 µM;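 active means inhibition above the screen-wide mean plus 3 SD, limit set per campaign, cut at about 26% in these data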;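 further: 0% = LYPLA2 with DMSO and 100% = wells lacking LYPLA2 enzyme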
PAD4 FP inh: blocks human protein arginine deiminase 4; recombinant PAD4, RCA probe fluorescence polarization; inhibition, % at 6.36 µM; 0.41% of 330,000 active; AID 485272;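 active means percent inhibition above a cutoff equal to the mean of all tested compounds plus 3 SD, cut at about 15% in these data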;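 further: 0% = PAD4 with RCA probe and DMSO and 100% = probe without PAD4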
PME-1 inh: blocks human protein phosphatase methylesterase 1; Q9Y570; recombinant PME-1, FP-Rh probe fluorescence polarization; inhibition, % at 5.9 µM; 0.53% of 320,000 active; AID 2130;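 active means inhibition above the campaign mean of all compounds plus 3 SD, cut at about 26% in these data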;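 further: competitive labeling of PME-1 active site by serine hydrolase directed probe; 0% = PME-1 with DMSO and 100% = wells lacking PME-1 enzyme; inhibitors block probe labeling so polarization falls and inhibition rises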
Target sequence (Q9Y570 whole entry, looked up): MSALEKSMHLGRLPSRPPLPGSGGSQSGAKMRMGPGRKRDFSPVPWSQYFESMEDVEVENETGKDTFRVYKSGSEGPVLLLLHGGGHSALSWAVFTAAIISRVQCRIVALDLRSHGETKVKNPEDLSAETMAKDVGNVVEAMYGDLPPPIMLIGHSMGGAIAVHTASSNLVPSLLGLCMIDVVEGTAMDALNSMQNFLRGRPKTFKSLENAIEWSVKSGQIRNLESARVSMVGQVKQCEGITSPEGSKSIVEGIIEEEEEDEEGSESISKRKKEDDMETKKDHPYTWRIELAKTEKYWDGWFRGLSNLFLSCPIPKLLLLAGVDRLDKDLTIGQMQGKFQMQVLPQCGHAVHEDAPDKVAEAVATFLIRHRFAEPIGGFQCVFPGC
Fam108B inh: counter-screen for RBBP9 inhibitors: inhibitors of mouse Fam108B. inhibition, % at 9.51 µM. 0.33% of 300,000 active. recombinant Fam108B, FP-Rh probe fluorescence polarization;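 active means inhibition above the screen mean inhibition plus 3 SD, computed separately per campaign, cut at about 18% in these data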;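 further: inhibitors lower polarization as less probe binds the enzyme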
GSTO1 counter: GSTO1 inhibition, counter-screen for RBBP9 inhibitors. AID 1974. recombinant GSTO1, activity-based probe fluorescence polarization. 1.1% of 300,000 active. inhibition, % at 5.96 µM;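 active means inhibition above the campaign mean inhibition plus 3 SD, cut at about 35% in these data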;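 further: 0% = GSTO1-1 with DMSO and 100% = wells lacking GSTO1-1 enzyme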
Target sequence (P78417 whole entry, looked up): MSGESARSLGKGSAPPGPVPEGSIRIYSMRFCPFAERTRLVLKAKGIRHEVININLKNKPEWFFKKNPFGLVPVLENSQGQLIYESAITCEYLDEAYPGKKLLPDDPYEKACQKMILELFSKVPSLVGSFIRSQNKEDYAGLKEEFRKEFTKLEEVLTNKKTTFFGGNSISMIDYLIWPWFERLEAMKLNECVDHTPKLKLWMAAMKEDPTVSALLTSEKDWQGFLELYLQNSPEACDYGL
GSTO1 confirm: confirmation of human GSTO1 inhibitors; shares compounds with GSTO1 counter; recombinant GSTO1, probe fluorescence polarization; 54% of 2,400 active; inhibition, % at 5.96 µM; AID 2176;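 active means inhibition above the primary screen's cutoff, its mean inhibition plus 3 SD, cut at about 35% in these data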;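 further: loss of polarization as inhibitors block binding of rhodamine sulfonate ester activity probe; 0% = GSTO1 with DMSO and 100% = wells lacking GSTO1 enzyme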
GSTO1 recomb ABPP: GSTO1 (human) inhibition by gel ABPP; shares compounds with GSTO1 counter; recombinant GSTO1, gel ABPP SE-Rh probe fluorescence; inhibition, % at 1 µM; 30% of 130 active;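 active means inhibition of the enzyme GSTO1 above about 75%, limit read from the data; inactive means inhibition below that limit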
* marks the source's active call; other numbers are inactive results.

Results for COc1ccc(OC)c2[nH]c(=O)c(CCNC(=O)C(C)C)cc12 ?
LYPLA1 counter: 0; LYPLA2 inh: 2; PAD4 FP inh: 0; PME-1 inh: 3; Fam108B inh: 0; GSTO1 counter: 3

How did O=Nc1c(O)c2ccccc2c2ccccc12 do in these assays?
LYPLA1 counter: 0; LYPLA2 inh: 1; PAD4 FP inh: -2; PME-1 inh: 35*; Fam108B inh: 15; GSTO1 counter: 78*; GSTO1 confirm: 81*

What do the screens show for `COc1cccc(-n2c(SCC(=O)N3CCCCC3)nc3c([nH]c4ccccc43)c2=O)c1`?
LYPLA1 counter: 1; LYPLA2 inh: -1; PAD4 FP inh: -6; PME-1 inh: 0; Fam108B inh: 1; GSTO1 counter: -1

What do the screens show for `COc1ccc(NC(=O)COC(=O)c2ccc(O)cc2)c([N+](=O)[O-])c1`?
LYPLA1 counter: 5; LYPLA2 inh: 12; PAD4 FP inh: 7; PME-1 inh: 10; Fam108B inh: 4; GSTO1 counter: 10

Results for COc1ccc(C(=O)CSc2nnc(Cc3ccccc3)o2)cc1 ?
LYPLA1 counter: -1; LYPLA2 inh: 4; PAD4 FP inh: 0; PME-1 inh: -1; Fam108B inh: 3; GSTO1 counter: 38*; GSTO1 confirm: 28

What do the screens show for `CN1c2ccccc2C(C)(C)C12CC(CCl)=NO2` (configuration not stated)?
LYPLA1 counter: -4; LYPLA2 inh: -21; PAD4 FP inh: -11; PME-1 inh: -1; Fam108B inh: 1; GSTO1 counter: 46*; GSTO1 confirm: 96*; GSTO1 recomb ABPP: 64

How did N#Cc1cnn2c(-c3ccc(Cl)cc3Cl)ccnc12 do in these assays?
LYPLA1 counter: -1; LYPLA2 inh: 0; PAD4 FP inh: 2; PME-1 inh: 1; Fam108B inh: 1; GSTO1 counter: 6

Results for COC(=O)c1cccc(-c2ccc(C(c3c(C)[nH][nH]c3=O)c3c(C)[nH][nH]c3=O)o2)c1 ?
LYPLA1 counter: -3; LYPLA2 inh: -5; PAD4 FP inh: 8; PME-1 inh: -1; Fam108B inh: -1; GSTO1 counter: 59*; GSTO1 confirm: 54*

What do the screens show for `CC(/C=N/NC(=O)CSc1ccccn1)=C\c1ccc(C(C)C)cc1`?
LYPLA1 counter: -3; LYPLA2 inh: 20; PAD4 FP inh: -1; PME-1 inh: -9; Fam108B inh: -1; GSTO1 counter: 0

What do the screens show for `NC(=O)CCn1c(C(=O)c2ccc(Cl)cc2)c2ccccc2[n+]1[O-]`?
LYPLA1 counter: -3; LYPLA2 inh: -2; PAD4 FP inh: -2; PME-1 inh: -5; Fam108B inh: 7; GSTO1 counter: 50*; GSTO1 confirm: 8

How did COC(=O)c1c(NC(=O)c2cccnc2)sc(C(=O)N(C)C)c1C do in these assays?
LYPLA1 counter: 5; LYPLA2 inh: -2; PAD4 FP inh: 2; PME-1 inh: 2; Fam108B inh: 1; GSTO1 counter: 5

Results for COc1ccc(NC(=O)CSc2nnc(-c3ccco3)c(-c3ccco3)n2)cc1OC ?
LYPLA1 counter: 1; LYPLA2 inh: 1; PAD4 FP inh: -7; PME-1 inh: 5; Fam108B inh: 1; GSTO1 counter: 14

What do the screens show for `O=C(Nc1ccc(N2CCOCC2)cc1)c1ccc(Cl)c(S(=O)(=O)N2CCCCC2)c1`?
LYPLA1 counter: -3; LYPLA2 inh: -2; PAD4 FP inh: -2; PME-1 inh: 3

What do the screens show for `COc1c(-c2ccc(O)c(O)c2)oc2cc(O)cc(O)c2c1=O`?
LYPLA1 counter: -9; LYPLA2 inh: -6; PAD4 FP inh: -6; PME-1 inh: -10; Fam108B inh: -3; GSTO1 counter: 41*; GSTO1 confirm: 22

What do the screens show for `O=C1c2cc([N+](=O)[O-])cc3cc([N+](=O)[O-])cc(c23)C(=O)N1c1ccccn1`?
LYPLA1 counter: -1; LYPLA2 inh: 4; PAD4 FP inh: 13; PME-1 inh: -1; Fam108B inh: 6; GSTO1 counter: 42*; GSTO1 confirm: 7

How did COc1cc(OC)c(NC2=CC(=O)C(=O)c3ccccc32)cc1Cl do in these assays?
LYPLA1 counter: 3; LYPLA2 inh: 10; PAD4 FP inh: 11; PME-1 inh: 10; Fam108B inh: 17; GSTO1 counter: 79*; GSTO1 confirm: 77*

How did Cn1c(COc2ccccc2Br)nc2ccccc21 do in these assays?
LYPLA1 counter: -2; LYPLA2 inh: -3; PAD4 FP inh: -2; PME-1 inh: 1; Fam108B inh: -2; GSTO1 counter: 6

Results for COc1ccc(S(=O)(=O)NCc2cc(=O)n(C)c(=O)n2C)cc1C ?
LYPLA1 counter: 2; LYPLA2 inh: 10; PAD4 FP inh: 5; PME-1 inh: 0; Fam108B inh: 5; GSTO1 counter: 1

Results for O=S(=O)(c1ccccc1)N(CC1CO1)c1cc(Cl)ccc1Cl (configuration not stated) ?
LYPLA1 counter: -2; LYPLA2 inh: 5; PAD4 FP inh: 1; PME-1 inh: -1; Fam108B inh: 10; GSTO1 counter: 92*; GSTO1 confirm: 94*; GSTO1 recomb ABPP: 51

Results for COc1cccc(Cn2c(N)c(C#N)c3nc4ccccc4nc32)c1OC ?
LYPLA1 counter: -4; LYPLA2 inh: 1; PAD4 FP inh: -12; PME-1 inh: -2; Fam108B inh: -2; GSTO1 counter: 41*; GSTO1 confirm: -2

Results for O=C1COc2ccc3ccccc3c21 ?
LYPLA1 counter: 0; LYPLA2 inh: -10; PAD4 FP inh: -6; PME-1 inh: -1; Fam108B inh: 2; GSTO1 counter: -3

What do the screens show for `COc1ccccc1/C=N/NC(=O)c1[nH]c(C)c(C(=O)N/N=C/c2ccccc2OC)c1C`?
LYPLA1 counter: -19; LYPLA2 inh: -33; PAD4 FP inh: -2; PME-1 inh: -23; Fam108B inh: -4; GSTO1 counter: -4

How did COc1ccc(-c2cc(=O)oc3c(O)c(O)ccc23)cc1 do in these assays?
LYPLA1 counter: -4; LYPLA2 inh: 8; PAD4 FP inh: 7; PME-1 inh: -8; Fam108B inh: 6; GSTO1 counter: 58*; GSTO1 confirm: 19

How did Cc1cc(O)c(C(C)C)cc1N=Cc1ccccc1O do in these assays?
LYPLA1 counter: -1; LYPLA2 inh: 2; PAD4 FP inh: -7; PME-1 inh: 11; Fam108B inh: -2; GSTO1 counter: 54*; GSTO1 confirm: 4
